Laboratory results taken from PubChem BioAssay (NCATS).
Several values for one entry are separate records, joined by “and”; a condition that tells them apart may be missing. Equal entries are not always repeated. Values without a mark were called inactive. Records with an inconclusive call do not appear. Activity calls are given as the source filed them. Unless noted, calls follow the shape of the dose curve; as a rule, active = well fitted curve in the direction sought with a large enough effect in the repeat runs; inconclusive = weak or mixed curves; inactive = no such curve, though single readings can be large; an effect the other way counts as inactive or inconclusive.

Tested on: not listed separately
Test: qHTS assay for small molecule agonists of the antioxidant response element (ARE) signaling pathway measured by Nrf2-dependant transcriptional activity - cell viability counter screen (AID 720653); also: potency is read from the fitted curve at half-maximal effect; as to max response: % is scaled to controls: 0 for no effect and ±100 for the full control effect
Settings: ARE-bla HepG2 viability, CellTiter-Glo ATP luminescence, 16 h; max response: hits give low values
Summary of the method: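 ARE-bla HepG2 cells treated with compounds for 16 h at 37C; this counter screen measures viability as intracellular ATP by CellTiter-Glo luminescence after 30 min at room temperature.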
`NC(=O)c1ncn([C@@H]2O[C@H](CO)[C@@H](O)[C@H]2O)n1` gave a max response of -11.8%.
Work on `Nc1ccc(S(=O)(=O)Nc2nccs2)cc1` yielded a max response of -8.72%.
With `Cc1c(O)cccc1C(=O)N[C@@H](CSc1ccccc1)[C@H](O)CN1C[C@H]2CCCC[C@H]2C[C@H]1C(=O)NC(C)(C)C` the Potency was 44.7 µM (active).
With `CC(O)COc1ccccc1` (stereo unspecified) the max response was -6.41%.
Work on `COc1ccc(Cl)cc1C(=O)NCCc1ccc(S(=O)(=O)NC(=O)NC2CCCCC2)cc1` yielded a max response of -18.1%.
Compound `CC1(C)[C@@H]2CC[C@@]1(C)C(=O)C2` has a max response of -10.3%.
`CCCCC(CC)COC(=O)c1ccccc1O` (stereo unspecified) gave a max response of -10.2%.
`CN(C)CCOC(C)(c1ccccc1)c1ccccn1` (stereo unspecified) gave a max response of -11.9%.
For `NCCNCCNCCNCCN`, the max response was -13.9% and 10.9%.
`O=S(=O)(O)NC1CCCCC1` gave a max response of 2.33%.
With `CC1=C(/C=C/C(C)=C/C=C/C(C)=C/C(=O)O)C(C)(C)CCC1` the max response was -2.09% and 3.64%.
With `NCCNCCNCCN` the max response was -12.2%.
`C[C@]12CC[C@@H]3c4ccc(O)cc4CC[C@H]3[C@@H]1CCC2=O` showed a max response of -0.718%.
For `COc1ccccc1O`, the max response was 0.99% and -1.64% and 4.12%.
In the case of `Cc1cc2nc3c(=O)[nH]c(=O)nc-3n(C[C@H](O)[C@H](O)[C@H](O)CO)c2cc1C`, the max response is reported as 0.335%.
With `C[C@]12C[C@H](O)[C@H]3[C@@H](CCC4=CC(=O)CC[C@@]43C)[C@@H]1CC[C@@H]2C(=O)CO` the max response was -15.9% and -13%.
With `COC(=O)C1=C(C)NC(C)=C(C(=O)OC)C1c1ccccc1[N+](=O)[O-]` the max response was -20.5%.
For `Cc1cccc(Nc2cc(Cl)nc(SCC(=O)O)n2)c1C`, the max response was -4.18%.
Work on `Oc1cccc(O)c1` yielded a max response of 0.509%.
For `CCOC(=O)c1ccc(O)cc1`, the max response was -0.862%.
For `Cc1cc(CC(=O)O)n(C)c1C(=O)c1ccc(Cl)cc1`, the max response was -9.23%.
In the case of `CNC(=O)Oc1ccc2c(c1)[C@]1(C)CCN(C)[C@@H]1N2C`, the max response is reported as -1.23%.
Work on `CC(O)CN(CCN(CC(C)O)CC(C)O)CC(C)O` (stereo unspecified) yielded a max response of -0.296%.
`NC(=O)N/N=C/c1ccc([N+](=O)[O-])o1` gave a max response of -20.9%.
In the case of `CC(CN1c2ccccc2Sc2ccccc21)N(C)C` (stereo unspecified), the max response is reported as -20.1%.
`CCCc1c(OCCCCc2nn[nH]n2)ccc(C(C)=O)c1O` showed a max response of 2.63%.
Work on `CN(C)CCCN1c2ccccc2CCc2ccccc21` yielded a max response of -13.3%.
For `CCCCOC(=O)c1ccc(O)cc1`, the max response was 4.31% and -13.4%.
With `CC12CCC(CC1)C(C)(C)O2` the max response was 3.37%.
`[Cl][In]([Cl])[Cl]` gave a max response of 5.32%.
For `O=C1O[C@H]([C@@H](O)CO)C(O)=C1O`, the max response was 26.8% and 1.51%.
`O=C1c2c(O)cccc2Cc2cccc(O)c21` showed a max response of -0.576%.
In the case of `O=C1NS(=O)(=O)c2ccccc21`, the max response is reported as -2.82%.
In the case of `CCCCCCCCCCCCOS(=O)(=O)O`, the max response is reported as -1.36% [middle of 4 runs].

Biological target: T1, Hexokinase-4 (Homo sapiens) + Glucokinase regulatory protein (Homo sapiens) (UniProt P35557+Q14397)
T1 sequence (P35557 whole entry, looked up): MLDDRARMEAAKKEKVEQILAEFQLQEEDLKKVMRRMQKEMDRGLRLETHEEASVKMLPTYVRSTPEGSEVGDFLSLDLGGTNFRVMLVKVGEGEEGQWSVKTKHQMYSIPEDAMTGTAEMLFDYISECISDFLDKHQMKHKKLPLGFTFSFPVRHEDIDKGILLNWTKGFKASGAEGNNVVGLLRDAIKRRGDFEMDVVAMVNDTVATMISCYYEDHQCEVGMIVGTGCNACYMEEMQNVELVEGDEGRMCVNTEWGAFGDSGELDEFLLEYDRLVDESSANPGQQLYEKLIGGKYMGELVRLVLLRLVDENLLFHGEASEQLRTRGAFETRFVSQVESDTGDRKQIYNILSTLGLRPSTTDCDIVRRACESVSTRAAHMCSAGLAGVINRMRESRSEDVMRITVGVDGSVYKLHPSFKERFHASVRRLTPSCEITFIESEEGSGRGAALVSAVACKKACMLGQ
T1 sequence (Q14397 whole entry, looked up): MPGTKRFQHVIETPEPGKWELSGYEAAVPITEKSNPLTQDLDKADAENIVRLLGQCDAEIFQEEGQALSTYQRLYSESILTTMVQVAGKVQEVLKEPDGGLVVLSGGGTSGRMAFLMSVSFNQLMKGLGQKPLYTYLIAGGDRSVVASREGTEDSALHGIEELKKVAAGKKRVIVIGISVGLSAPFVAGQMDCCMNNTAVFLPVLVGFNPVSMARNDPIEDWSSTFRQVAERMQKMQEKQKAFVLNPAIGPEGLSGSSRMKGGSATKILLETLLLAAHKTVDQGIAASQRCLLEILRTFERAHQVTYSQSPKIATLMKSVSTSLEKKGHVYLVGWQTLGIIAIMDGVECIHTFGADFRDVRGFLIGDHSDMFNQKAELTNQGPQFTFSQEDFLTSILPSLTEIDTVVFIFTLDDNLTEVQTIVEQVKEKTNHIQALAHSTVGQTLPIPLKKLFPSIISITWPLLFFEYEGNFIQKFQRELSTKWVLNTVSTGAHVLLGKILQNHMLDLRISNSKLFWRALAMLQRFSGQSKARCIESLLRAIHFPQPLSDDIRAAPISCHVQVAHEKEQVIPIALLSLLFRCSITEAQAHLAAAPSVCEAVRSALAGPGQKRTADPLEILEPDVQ
Test: qHTS assay for inhibitors of recombinant human GCK-GKRP interaction: Diaphorase-coupled assay (AID 743205; active = well fitted curve in the direction sought with a large enough effect; an effect the other way counts as inactive or inconclusive)
Settings: G6PDH/diaphorase resorufin fluorescence; series mostly up to 57.5 µM
Summary of the method: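 Signal derives from resorufin generated by diaphorase, linked to GCK turnover of glucose (5 mM) and ATP (0.4 mM). Enzyme complex was added after a 20-minute compound preincubation and monitored for 30 minutes.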
In the case of `NC(=O)c1ncn([C@@H]2O[C@H](CO)[C@@H](O)[C@H]2O)n1`, the outcome is reported as “inactive”.
With `COc1ccc(Cl)cc1C(=O)NCCc1ccc(S(=O)(=O)NC(=O)NC2CCCCC2)cc1` the outcome was “inactive”.
In the case of `CN(C)CCOC(C)(c1ccccc1)c1ccccn1` (stereo unspecified), the outcome is reported as “inactive”.
In the case of `CC1=C(/C=C/C(C)=C/C=C/C(C)=C/C(=O)O)C(C)(C)CCC1`, the outcome is reported as “inactive”.
For `C[C@]12CC[C@@H]3c4ccc(O)cc4CC[C@H]3[C@@H]1CCC2=O`, the outcome was “inactive”.
In the case of `C[C@]12C[C@H](O)[C@H]3[C@@H](CCC4=CC(=O)CC[C@@]43C)[C@@H]1CC[C@@H]2C(=O)CO`, the outcome is reported as “inactive”.
With `COC(=O)C1=C(C)NC(C)=C(C(=O)OC)C1c1ccccc1[N+](=O)[O-]` the outcome was “inactive”.
For `CC(CN1c2ccccc2Sc2ccccc21)N(C)C` (stereo unspecified), the outcome was “inactive”.

Biological target: T1, Hexokinase-4 (Homo sapiens) + Glucokinase regulatory protein (Homo sapiens)
Test: qHTS assay for inhibitors of recombinant human GCK-GKRP interaction: ADP-Glo assay (AID 743206; active = well fitted curve in the direction sought with a large enough effect; an effect the other way counts as inactive or inconclusive;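 also: plate controls were DMSO plus enzyme for no effect and no enzyme for full effect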)
Settings: ADP-Glo luminescence, 60 min, 0% = vehicle-only wells with enzyme present; series mostly up to 76.9 µM
Summary of the method: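 GST-GCK and FLAG-GKRP (15 nM each in the dispensed mix, with 2 uM S6P) react with 0.4 mM ATP and 5 mM glucose (final) in Hepes pH 7.6 for 60 min at room temperature. ADP is measured by ADP-Glo luminescence.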
With `NC(=O)c1ncn([C@@H]2O[C@H](CO)[C@@H](O)[C@H]2O)n1` the outcome was “inactive”.
With `COc1ccc(Cl)cc1C(=O)NCCc1ccc(S(=O)(=O)NC(=O)NC2CCCCC2)cc1` the outcome was “inactive”.
With `CN(C)CCOC(C)(c1ccccc1)c1ccccn1` (stereo unspecified) the outcome was “inactive”.
With `CC1=C(/C=C/C(C)=C/C=C/C(C)=C/C(=O)O)C(C)(C)CCC1` the outcome was “inactive”.
For `C[C@]12CC[C@@H]3c4ccc(O)cc4CC[C@H]3[C@@H]1CCC2=O`, the outcome was “inactive”.
In the case of `C[C@]12C[C@H](O)[C@H]3[C@@H](CCC4=CC(=O)CC[C@@]43C)[C@@H]1CC[C@@H]2C(=O)CO`, the outcome is reported as “inactive”.
With `COC(=O)C1=C(C)NC(C)=C(C(=O)OC)C1c1ccccc1[N+](=O)[O-]` the outcome was “inactive”.
For `CNC(=O)Oc1ccc2c(c1)[C@]1(C)CCN(C)[C@@H]1N2C`, the outcome was “inactive”.
With `CC(CN1c2ccccc2Sc2ccccc21)N(C)C` (stereo unspecified) the outcome was “inactive”.
